Tested on: Vero E6 infected with SARS-CoV-2
Assay: inhibition of SARS-CoV-2 cytopathic effect; higher = more antiviral protection, active = above 15
Settings: 48 h

Measured: inhibition of SARS-CoV-2 cytopathic effect

CCCCC(CC)CNC(=N)NC(=N)NCCCCCCNC(=N)NC(=N)NCC(CC)CCCC (stereo not given) [alexidine]
inactive: 1 nM -2.11% | 8.33 nM 4.36% | 100 nM 2.23% | 833.33 nM -6.06% | 10000 nM -18.2%

COc1cc2ncnc(Nc3ccc(F)c(Cl)c3)c2cc1NC(=O)/C=C/CN1CCCCC1 [dacomitinib]
inactive: 1 nM -4.89% | 8.33 nM -7.71% | 100 nM -13.6% | 833.33 nM -15.7% | 10000 nM -20.6%

Nc1ccc(S(=O)(=O)Nc2ccnn2-c2ccccc2)cc1 [sulfaphenazole]
inactive: 1 nM 2% | 8.33 nM 2.26% | 100 nM 1.62% | 833.33 nM 2.18% | 10000 nM -0.83%

CC(C)(C)NC(=O)[C@@H](c1cccnc1)N(C(=O)c1ccco1)c1ccc(C(C)(C)C)cc1
inactive: 1 nM -0.21% | 8.33 nM 1.78% | 100 nM 0.92% | 833.33 nM -2.61% | 10000 nM -3.73%

C=CC(=O)O [acrylate]
inactive: 1 nM 0.49% | 8.33 nM -3.42% | 100 nM -3.82% | 833.33 nM 4.25% | 10000 nM -1.97%

C[n+]1ccc(C(=O)NCc2ccccc2)cc1 [enisamium-iodide]
inactive: 1 nM -0.64% | 8.33 nM 7.37% | 100 nM -0.6% | 833.33 nM 4.79% | 10000 nM 0.11%

COC(=O)Nc1nc2cc(Sc3ccccc3)ccc2[nH]1 [fenbendazole]
inactive: 1 nM 0.07% | 8.33 nM -1.31% | 100 nM 0.21% | 833.33 nM 0.61% | 10000 nM -0.61%

Nc1nc(Nc2ccc(S(N)(=O)=O)cc2)nn1C(=O)c1c(F)cccc1F
inactive: 1 nM 2.48% | 8.33 nM 1.33% | 100 nM 0.15% | 833.33 nM -0.22% | 10000 nM 10.8%

CCCCCCCCN=c1ccn(CCCCCCCCCCn2ccc(=NCCCCCCCC)cc2)cc1 [octenidine]
inactive: 1 nM 0.26% | 8.33 nM 2.35% | 100 nM 0% | 833.33 nM -7.17% | 10000 nM -19.8%

N#C[C@H](O[C@@H]1O[C@H](CO[C@@H]2O[C@H](CO)[C@@H](O)[C@H](O)[C@H]2O)[C@@H](O)[C@H](O)[C@H]1O)c1ccccc1 [amygdalin]
inactive: 1 nM 0.51% | 8.33 nM -1.9% | 100 nM 0.79% | 833.33 nM -1.12% | 10000 nM 0.27%

N=C(N)Nc1ccc(Cl)cc1 [4-chlorophenylguanidine]
inactive: 1 nM 0.9% | 8.33 nM 1.22% | 100 nM 0.63% | 833.33 nM -0.99% | 10000 nM 0.95%

Oc1cc(O)cc(O)c1 [phloroglucin]
inactive: 1 nM 3.42% | 8.33 nM 1.38% | 100 nM 2.28% | 833.33 nM 2.17% | 10000 nM -2.03%

N[C@@H](Cc1ccc(O)cc1)C(=O)O [plovamer-acetate]
inactive: 1 nM -8.12% | 8.33 nM -7.1% | 100 nM -9.88% | 833.33 nM -9.04% | 10000 nM -5.19%

Nc1nc(O)c2[nH]nnc2n1 [azaguanine-8]
inactive: 1 nM 1.2% | 8.33 nM 2% | 100 nM 1.6% | 833.33 nM 1.36% | 10000 nM 6.36%

CC[C@H](CO)Nc1nc(NCc2ccccc2)c2ncn(C(C)C)c2n1 [roscovitine]
inactive: 1 nM 1.02% | 8.33 nM 2.46% | 100 nM -0.4% | 833.33 nM -1.46% | 10000 nM -0.57%

Cc1ccnc2c1NC(=O)c1cccnc1N2C1CC1 [nevirapine]
inactive: 1 nM -0.06% | 8.33 nM 2.22% | 100 nM 0.61% | 833.33 nM 0.25% | 10000 nM 0.49%

O=c1ccc2cc3ccoc3cc2o1 [psoralen]
inactive: 1 nM -1.78% | 8.33 nM 1.39% | 100 nM 1.55% | 833.33 nM 0.22% | 10000 nM -0.41%

CCCCOC(=O)c1ccc(N)cc1 [butamben]
inactive: 1 nM 3.03% | 8.33 nM 2.87% | 100 nM 2.37% | 833.33 nM 6.53% | 10000 nM 2.78%

Oc1nc(O)c2nc(O)[nH]c2n1 [uric-acid]
inactive: 1 nM -0.34% | 8.33 nM 0.2% | 100 nM -1.96% | 833.33 nM -1.44% | 10000 nM -0.42%

O=c1c(-n2ccnn2)c[nH]n1-c1cc(N2CCOCC2)ncn1 [molidustat]
inactive: 1 nM 1.15% | 8.33 nM -0.02% | 100 nM -0.4% | 833.33 nM 3.64% | 10000 nM 2.32%

From the supplement of paper PMC13380429
